From PubChem BioAssay
Active and inactive are the calls of the source. Cut-off read from the data, not from the text of the source, unless noted: active = inhibition above about 28%; inactive = the rest.

Test system: not listed separately
Experiment: StAR promoter reporter inhibitors, counter-screen for LRH-1 inverse agonist project, cell-based, luminescence, high throughput (AID 651611)
Settings: StAR promoter luciferase reporter counterscreen, at 3.6 µM, stronger effect = higher value
With `O=C(CSc1nnc(Cc2cccs2)n1Cc1ccco1)Nc1ccc(Cl)cc1Cl` the inhibition was 9.49% (inactive).
For `CC(C)NC(=O)CN1CCN(C(=O)CCl)CC1`, the inhibition was 1.19% (inactive).
In the case of `O=C(Nc1ccc(F)cc1)c1oc2ccccc2c1NC(=O)C1CC1`, the inhibition is reported as 24.4% (inactive).
For `O=C1C(Cl)=C(N2CCOCC2)C(=O)N1c1ccc(Br)cc1`, the inhibition was 12.1% (inactive).
For `Cc1c(Cl)cccc1NC(=O)CSc1sc2c(O)cc(=O)[nH]c2c1C#N`, the inhibition was -3.35% (inactive).
For `CCOCc1c(C(=O)Nc2ccccc2N2CCN(C)CC2)oc2ccccc12`, the inhibition was 13.5% (inactive).
In the case of `C/C(=N\Nc1cc(C(F)(F)F)ccc1Cl)c1ccncc1`, the inhibition is reported as 2.53% (inactive).
With `O=C(Cn1cnc2c(nnn2-c2ccccc2)c1=O)NCC1CCCO1` (stereo not given) the inhibition was -2.93% (inactive).
In the case of `O=C(c1cc(-c2ccco2)nc2ccccc12)N(Cc1nnc(-c2ccc(Cl)cc2)o1)C1CC1`, the inhibition is reported as -6.37% (inactive).
In the case of `CC(=O)ON=C1C=CC(=C(C#N)c2ccccc2)C=C1`, the inhibition is reported as 50.8% (active).
With `CN(C)c1ccc(CNc2ncnc3sccc23)cc1` the inhibition was 2.38% (inactive).
In the case of `OCCCNc1c2ccccc2nc2ccccc12`, the inhibition is reported as 13.1% (inactive).
For `O=Cc1ccc2c(c1)CCN2Cc1ccccc1`, the inhibition was 4.56% (inactive).
For `CCCc1cc(=O)oc2c(C)c(OCC(=O)NC3CC(C)(C)NC(C)(C)C3)ccc12`, the inhibition was 6.86% (inactive).
In the case of `OC(c1ccc2ccccc2n1)c1c(Cl)cccc1Cl` (stereo not given), the inhibition is reported as 12.8% (inactive).
In the case of `CNC(=O)c1cccc(NC(=O)c2cc(-c3ccccc3)nc3c2cnn3C(C)C)c1`, the inhibition is reported as 29.4% (active).
For `Cc1ccc2nsnc2c1NC(=O)c1ccc([N+](=O)[O-])o1`, the inhibition was 14.4% (inactive).
In the case of `CN1CCN(/N=C/c2nc(-c3cccc([N+](=O)[O-])c3)n3ccccc23)CC1`, the inhibition is reported as -4.33% (inactive).
For `Cc1ccccc1Nc1nc(Cl)c(C=O)s1`, the inhibition was 2.17% (inactive).
For `CCOc1cc(/C=C2/C(=N)N3OC(C)=CC3=NC2=O)ccc1OCCOc1ccccc1`, the inhibition was 5.5% (inactive).
In the case of `N#CCSc1ccccc1NC(=O)CN1C(=O)C2CC=CCC2C1=O` (stereo not given), the inhibition is reported as 10.9% (inactive).
In the case of `CN(C)c1ccc(S(=O)(=O)N2CCCCC2)cc1NC(=O)CCNC(=O)c1ccc(Cl)cc1`, the inhibition is reported as 6.54% (inactive).
For `O=C(COc1cc2oc(=O)cc(-c3ccccc3)c2cc1Cl)NCCN1CCOCC1`, the inhibition was 10.4% (inactive).
For `COc1cccc(-c2cc(NC=O)c3ncc(-c4ccc(C(C)=O)cc4)n3c2)c1`, the inhibition was 45.1% (active).
In the case of `CC(=O)N1CCN(c2ccccc2NC(=O)c2cc3ccccc3o2)CC1`, the inhibition is reported as 9.44% (inactive).
With `CCCCc1c(O)nc(SCC(=O)Nc2ccc(OC)cc2)n(-c2ccc(C)c(C)c2)c1=O` the inhibition was 24% (inactive).
In the case of `O=C(NC1CCCC(C(F)(F)F)C1)c1ccc([N+](=O)[O-])o1` (stereo not given), the inhibition is reported as 15.8% (inactive).
With `CCn1c2ccccc2c2cc(/C=N/n3cnnc3)ccc21` the inhibition was -4.6% (inactive).
With `COc1cccc(C2c3cc4c(cc3OC(NNC(N)=O)C2C)OCO4)c1O` (stereo not given) the inhibition was 24.7% (inactive).
In the case of `CCOC(=O)c1cc(C#N)c(N2CCCCC2)nc1-c1ccccc1`, the inhibition is reported as 8.89% (inactive).
For `Cc1ccc2c(c1)N(C)/C(=C/c1cccc[n+]1C)S2`, the inhibition was 28% (active).
For `COc1ccc(CCNC(=O)COC(=O)c2cc(Cl)nc(Cl)c2)cc1`, the inhibition was 3.74% (inactive).
In the case of `COc1ccc(CN(C)C(=O)CCl)cc1`, the inhibition is reported as 14.9% (inactive).
For `CC(C)N1CCc2c(sc(NC(=O)c3ccc([N+](=O)[O-])o3)c2C(N)=O)C1`, the inhibition was 37.6% (active).
For `Cc1ccc(SCC(=O)Nc2ccc(N3CCOCC3)cc2)c(C)c1`, the inhibition was 16.4% (inactive).
With `Cc1cnc(NC(=O)CCCc2nc3ccccc3s2)s1` the inhibition was 45.5% (active).
With `COc1cc(-c2cc(-c3ccc(O)cc3)nc(N)c2C#N)ccc1O` the inhibition was 36.1% (active).
For `CC(C)Cn1c(N)c(C(=O)NCC2CCCO2)c2nc3ccccc3nc21` (stereo not given), the inhibition was 23.3% (inactive).
In the case of `Cc1ccc(-c2nc3ncccc3o2)cc1NC(=O)c1ccc([N+](=O)[O-])o1`, the inhibition is reported as 24.2% (inactive).
For `Cc1ccc(SCC(=O)Nc2ccc(N3CCOCC3)cc2)cc1C`, the inhibition was -0.13% (inactive).

Target: Nuclear receptor subfamily 5 group A member 2 (Homo sapiens) (UniProt O00482)
Sequence (O00482 whole entry, looked up): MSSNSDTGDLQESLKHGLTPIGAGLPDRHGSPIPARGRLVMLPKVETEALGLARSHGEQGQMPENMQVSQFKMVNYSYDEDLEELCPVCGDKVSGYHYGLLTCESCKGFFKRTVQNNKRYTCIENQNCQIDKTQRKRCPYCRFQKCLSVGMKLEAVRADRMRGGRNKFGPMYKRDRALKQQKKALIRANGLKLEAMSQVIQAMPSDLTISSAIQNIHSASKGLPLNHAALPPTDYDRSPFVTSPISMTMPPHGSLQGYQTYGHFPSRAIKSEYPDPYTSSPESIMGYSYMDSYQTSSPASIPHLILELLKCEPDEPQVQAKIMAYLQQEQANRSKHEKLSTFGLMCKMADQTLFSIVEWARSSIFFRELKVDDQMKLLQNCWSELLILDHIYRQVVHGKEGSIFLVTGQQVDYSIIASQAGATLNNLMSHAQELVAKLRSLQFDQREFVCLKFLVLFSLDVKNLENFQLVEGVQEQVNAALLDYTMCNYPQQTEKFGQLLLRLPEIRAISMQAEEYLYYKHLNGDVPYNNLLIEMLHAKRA
Experiment: NR5A2 activity suppression in reporter cells – cell-based, luminescence, confirmation (AID 651613; in the data active = inhibition above about 42%;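 note: HEK293T cells co-transfected with LRH-1 and StAR promoter luciferase reporter; 0% = vehicle wells and 100% = parental cells lacking receptor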)
Settings: cell-based LRH-1 luciferase reporter, inverse agonism; at 3.6 µM; stronger effect = higher value
In the case of `O=C(CSc1nnc(Cc2cccs2)n1Cc1ccco1)Nc1ccc(Cl)cc1Cl`, the inhibition is reported as 51.8% (active).
With `CC(C)NC(=O)CN1CCN(C(=O)CCl)CC1` the inhibition was 52.8% (active).
For `O=C(Nc1ccc(F)cc1)c1oc2ccccc2c1NC(=O)C1CC1`, the inhibition was 50.9% (active).
In the case of `O=C1C(Cl)=C(N2CCOCC2)C(=O)N1c1ccc(Br)cc1`, the inhibition is reported as 53.2% (active).
With `Cc1c(Cl)cccc1NC(=O)CSc1sc2c(O)cc(=O)[nH]c2c1C#N` the inhibition was 25.5% (inactive).
In the case of `CCOCc1c(C(=O)Nc2ccccc2N2CCN(C)CC2)oc2ccccc12`, the inhibition is reported as 70.5% (active).
For `C/C(=N\Nc1cc(C(F)(F)F)ccc1Cl)c1ccncc1`, the inhibition was 40% (inactive).
With `O=C(Cn1cnc2c(nnn2-c2ccccc2)c1=O)NCC1CCCO1` (stereo not given) the inhibition was 16.6% (inactive).
With `O=C(c1cc(-c2ccco2)nc2ccccc12)N(Cc1nnc(-c2ccc(Cl)cc2)o1)C1CC1` the inhibition was -5.73% (inactive).
In the case of `CC(=O)ON=C1C=CC(=C(C#N)c2ccccc2)C=C1`, the inhibition is reported as 79% (active).
With `CN(C)c1ccc(CNc2ncnc3sccc23)cc1` the inhibition was 71% (active).
In the case of `OCCCNc1c2ccccc2nc2ccccc12`, the inhibition is reported as 107% (active).
In the case of `O=Cc1ccc2c(c1)CCN2Cc1ccccc1`, the inhibition is reported as 56.6% (active).
In the case of `CCCc1cc(=O)oc2c(C)c(OCC(=O)NC3CC(C)(C)NC(C)(C)C3)ccc12`, the inhibition is reported as 53% (active).
In the case of `OC(c1ccc2ccccc2n1)c1c(Cl)cccc1Cl` (stereo not given), the inhibition is reported as 42.7% (active).
With `CNC(=O)c1cccc(NC(=O)c2cc(-c3ccccc3)nc3c2cnn3C(C)C)c1` the inhibition was 51.7% (active).
In the case of `Cc1ccc2nsnc2c1NC(=O)c1ccc([N+](=O)[O-])o1`, the inhibition is reported as 57.8% (active).
In the case of `CN1CCN(/N=C/c2nc(-c3cccc([N+](=O)[O-])c3)n3ccccc23)CC1`, the inhibition is reported as 38.9% (inactive).
In the case of `Cc1ccccc1Nc1nc(Cl)c(C=O)s1`, the inhibition is reported as 50.5% (active).
For `CCOc1cc(/C=C2/C(=N)N3OC(C)=CC3=NC2=O)ccc1OCCOc1ccccc1`, the inhibition was 46% (active).
For `N#CCSc1ccccc1NC(=O)CN1C(=O)C2CC=CCC2C1=O` (stereo not given), the inhibition was 58.1% (active).
With `CN(C)c1ccc(S(=O)(=O)N2CCCCC2)cc1NC(=O)CCNC(=O)c1ccc(Cl)cc1` the inhibition was 3.72% (inactive).
For `O=C(COc1cc2oc(=O)cc(-c3ccccc3)c2cc1Cl)NCCN1CCOCC1`, the inhibition was 40.5% (inactive).
In the case of `COc1cccc(-c2cc(NC=O)c3ncc(-c4ccc(C(C)=O)cc4)n3c2)c1`, the inhibition is reported as 65.2% (active).
In the case of `CC(=O)N1CCN(c2ccccc2NC(=O)c2cc3ccccc3o2)CC1`, the inhibition is reported as 43.5% (active).
With `CCCCc1c(O)nc(SCC(=O)Nc2ccc(OC)cc2)n(-c2ccc(C)c(C)c2)c1=O` the inhibition was 60% (active).
In the case of `O=C(NC1CCCC(C(F)(F)F)C1)c1ccc([N+](=O)[O-])o1` (stereo not given), the inhibition is reported as 65.4% (active).
For `CCn1c2ccccc2c2cc(/C=N/n3cnnc3)ccc21`, the inhibition was 30.4% (inactive).
For `COc1cccc(C2c3cc4c(cc3OC(NNC(N)=O)C2C)OCO4)c1O` (stereo not given), the inhibition was 59% (active).
For `CCOC(=O)c1cc(C#N)c(N2CCCCC2)nc1-c1ccccc1`, the inhibition was 53.8% (active).
In the case of `Cc1ccc2c(c1)N(C)/C(=C/c1cccc[n+]1C)S2`, the inhibition is reported as 61.8% (active).
With `COc1ccc(CCNC(=O)COC(=O)c2cc(Cl)nc(Cl)c2)cc1` the inhibition was 47.4% (active).
In the case of `COc1ccc(CN(C)C(=O)CCl)cc1`, the inhibition is reported as 53.5% (active).
For `CC(C)N1CCc2c(sc(NC(=O)c3ccc([N+](=O)[O-])o3)c2C(N)=O)C1`, the inhibition was 55.4% (active).
In the case of `Cc1ccc(SCC(=O)Nc2ccc(N3CCOCC3)cc2)c(C)c1`, the inhibition is reported as 63.3% (active).
With `Cc1cnc(NC(=O)CCCc2nc3ccccc3s2)s1` the inhibition was 73.1% (active).
In the case of `COc1cc(-c2cc(-c3ccc(O)cc3)nc(N)c2C#N)ccc1O`, the inhibition is reported as 68.3% (active).
For `CC(C)Cn1c(N)c(C(=O)NCC2CCCO2)c2nc3ccccc3nc21` (stereo not given), the inhibition was 42.8% (active).
In the case of `Cc1ccc(-c2nc3ncccc3o2)cc1NC(=O)c1ccc([N+](=O)[O-])o1`, the inhibition is reported as 57.8% (active).
For `Cc1ccc(SCC(=O)Nc2ccc(N3CCOCC3)cc2)cc1C`, the inhibition was 51.6% (active).
